The source of these data is the supplement of paper PMC6992640.

One assay concerns HCI01 (cells of a triple-negative basal-like breast cancer xenograft). The experiment in a line: cell viability of combination (% of vehicle); higher = less cytotoxic. The settings on record: 1 µM; 72 h; partner dose: 10 nM. The procedure:
(§1)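 PDX cells were treated for 72 h with each drug at 1 µM plus afatinib (10 nM; 1 µM for WHIM30). Luciferase viability is expressed as percent of vehicle.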

The next assay has as its system WHIM2 (cells of a triple-negative basal-like breast cancer xenograft). The assay is described as above. Conditions: 1 µM; 72 h; partner dose: 10 nM. The procedure:
as §1

SMILES strings stand for the structures.

Consider `COc1cc(Nc2c(C#N)cnc3cc(OCCCN4CCN(C)CC4)c(OC)cc23)c(Cl)cc1Cl` [Bosutinib (SKI-606)] + CN(C)C/C=C/C(=O)Nc1cc2c(Nc3ccc(F)c(Cl)c3)ncnc2cc1O[C@H]1CCOC1 [Afatinib], for which the “cell viability of combination” value in the assay with HCI01 came to 40.3; in the assay with WHIM2, 38.

`CC1(C)Cc2c(-c3ccccc3)c(-c3ccc(Cl)cc3)c(CC(=O)O)n2C1` [Licofelone] + CN(C)C/C=C/C(=O)Nc1cc2c(Nc3ccc(F)c(Cl)c3)ncnc2cc1O[C@H]1CCOC1 [Afatinib]: the “cell viability of combination” value in the assay with HCI01 was 66.1; in the assay on WHIM2 it was 46.8.

With `CC(C)(C)Cn1c(N)nc2ccc(-c3[nH]c(C(C)(C)C)nc3-c3ccc(F)cc3)nc21.CS(=O)(=O)O.CS(=O)(=O)O` + CN(C)C/C=C/C(=O)Nc1cc2c(Nc3ccc(F)c(Cl)c3)ncnc2cc1O[C@H]1CCOC1 [Afatinib], the “cell viability of combination” value turned out to be 35.9 with HCI01 and 35.4 in the assay with WHIM2.

Turning to `COCCOC(=O)C1=C(C)NC(C)=C(C(=O)OCC=Cc2ccccc2)C1c1cccc([N+](=O)[O-])c1` (stereo not drawn) [Cilnidipine] + CN(C)C/C=C/C(=O)Nc1cc2c(Nc3ccc(F)c(Cl)c3)ncnc2cc1O[C@H]1CCOC1 [Afatinib], the “cell viability of combination” value with HCI01 is 48.9; with WHIM2, 40.4.

On to `CS(=O)(=O)O.Cc1c(O)cccc1C(=O)NC(CSc1ccccc1)C(O)CN1CC2CCCCC2CC1C(=O)NC(C)(C)C` (stereo not drawn) [Nelfinavir Mesylate] + CN(C)C/C=C/C(=O)Nc1cc2c(Nc3ccc(F)c(Cl)c3)ncnc2cc1O[C@H]1CCOC1 [Afatinib], for which the “cell viability of combination” value came to 44.5 with HCI01 and 53.6 in the assay on WHIM2.

For the molecule `C=C(c1ccc(C(=O)O)cc1)c1cc2c(cc1C)C(C)(C)CCC2(C)C` [Bexarotene] + CN(C)C/C=C/C(=O)Nc1cc2c(Nc3ccc(F)c(Cl)c3)ncnc2cc1O[C@H]1CCOC1 [Afatinib], the “cell viability of combination” value in the assay on HCI01 worked out at 51.8; with WHIM2 it was 35.7.

As for `CCOc1cc2ncc(C#N)c(Nc3ccc(OCc4ccccn4)c(Cl)c3)c2cc1NC(=O)C=CCN(C)C` [Neratinib (HKI-272)] + CN(C)C/C=C/C(=O)Nc1cc2c(Nc3ccc(F)c(Cl)c3)ncnc2cc1O[C@H]1CCOC1 [Afatinib], the figures for the “cell viability of combination” value in the assay on HCI01 and with WHIM2 were 60.9 and 25.5, respectively.

As for `CC[C@@]1(O)C(=O)OCc2c1cc1n(c2=O)Cc2cc3c(CN(C)C)c(O)ccc3nc2-1` [Topotecan] + CN(C)C/C=C/C(=O)Nc1cc2c(Nc3ccc(F)c(Cl)c3)ncnc2cc1O[C@H]1CCOC1 [Afatinib], the results for the “cell viability of combination” value in the assay with HCI01 and in the assay on WHIM2 were 40.1 and 31.4, respectively.

As to `CO[C@@]12[C@H](COC(N)=O)C3=C(C(=O)C(C)=C(N)C3=O)N1C[C@@H]1N[C@@H]12` [Mitomycin C] + CN(C)C/C=C/C(=O)Nc1cc2c(Nc3ccc(F)c(Cl)c3)ncnc2cc1O[C@H]1CCOC1 [Afatinib], the “cell viability of combination” value with HCI01 worked out at 36; in the assay on WHIM2 it was 35.1.

`Cl.Clc1ccccc1CN1CCc2sccc2C1` [Ticlopidine HCl] + CN(C)C/C=C/C(=O)Nc1cc2c(Nc3ccc(F)c(Cl)c3)ncnc2cc1O[C@H]1CCOC1 [Afatinib]: the “cell viability of combination” value with HCI01 was 57.8; with WHIM2 it was 47.9.

As for `Nc1ccn(C2OC(CO)C(O)C2O)c(=O)n1` (stereo not drawn) [Cytarabine] + CN(C)C/C=C/C(=O)Nc1cc2c(Nc3ccc(F)c(Cl)c3)ncnc2cc1O[C@H]1CCOC1 [Afatinib], the “cell viability of combination” value in the assay on HCI01 turned out to be 44.3; with WHIM2 it was 38.3.

As for `COc1cccc2c1C(=O)c1c(O)c3c(c(O)c1C2=O)CC(O)(C(=O)CO)CC3OC1CC(N)C(O)C(C)O1` (stereo not drawn) [Doxorubicin] + CN(C)C/C=C/C(=O)Nc1cc2c(Nc3ccc(F)c(Cl)c3)ncnc2cc1O[C@H]1CCOC1 [Afatinib], the “cell viability of combination” value with HCI01 was found to be 43.8; with WHIM2 it was 15.6.

Take `CC(Oc1cc(-c2cnn(C3CCNCC3)c2)cnc1N)c1c(Cl)ccc(F)c1Cl` [(R)-Crizotinib] + CN(C)C/C=C/C(=O)Nc1cc2c(Nc3ccc(F)c(Cl)c3)ncnc2cc1O[C@H]1CCOC1 [Afatinib]: the “cell viability of combination” value in the assay with HCI01 worked out at 66; in the assay on WHIM2, 44.4.

For the molecule `CC[C@@]1(O)C(=O)OCc2c1cc1n(c2=O)Cc2cc3c(CN(C)C)c(O)ccc3nc2-1.Cl` [Topotecan HCl] + CN(C)C/C=C/C(=O)Nc1cc2c(Nc3ccc(F)c(Cl)c3)ncnc2cc1O[C@H]1CCOC1 [Afatinib], the “cell viability of combination” value in the assay with HCI01 came to 41.4; in the assay on WHIM2 it was 25.2.

For `CCCCCCCCOc1ccccc1C(=O)Nc1ccc(C(=O)OCC[N+](C)(CC)CC)cc1.[Br-]` [Otilonium Bromide] + CN(C)C/C=C/C(=O)Nc1cc2c(Nc3ccc(F)c(Cl)c3)ncnc2cc1O[C@H]1CCOC1 [Afatinib], the “cell viability of combination” value is 52.9 in the assay with HCI01 and 53.9 with WHIM2.

Take `COc1cc2nccc(Oc3ccc(NC(=O)Nc4cc(C)on4)c(Cl)c3)c2cc1OC` [Tivozanib (AV-951)] + CN(C)C/C=C/C(=O)Nc1cc2c(Nc3ccc(F)c(Cl)c3)ncnc2cc1O[C@H]1CCOC1 [Afatinib]: the figures for the “cell viability of combination” value in the assay on HCI01 and with WHIM2 were 43.9 and 39.8, respectively.

For `CCC(NC(=O)C(C)NC)C(=O)N1CC(O)CC1Cc1c(-c2[nH]c3cc(F)ccc3c2CC2CC(O)CN2C(=O)C(CC)NC(=O)C(C)NC)[nH]c2cc(F)ccc12` (stereo not drawn) + CN(C)C/C=C/C(=O)Nc1cc2c(Nc3ccc(F)c(Cl)c3)ncnc2cc1O[C@H]1CCOC1 [Afatinib], the “cell viability of combination” value was determined as 42.3 in the assay on HCI01 and 19.1 with WHIM2.

In the case of `COc1cccc2c1C(=O)c1c(O)c3c(c(O)c1C2=O)CC(O)(C(=O)CO)CC3OC1CC(N)C(O)C(C)O1.Cl` (stereo not drawn) [Epirubicin HCl] + CN(C)C/C=C/C(=O)Nc1cc2c(Nc3ccc(F)c(Cl)c3)ncnc2cc1O[C@H]1CCOC1 [Afatinib], the entries for the “cell viability of combination” value in the assay on HCI01 and in the assay on WHIM2 were 58 and 10.2, respectively.

Take `CCCCCCCCCCCC1=C(O)C(=O)C=C(O)C1=O` [Embelin] + CN(C)C/C=C/C(=O)Nc1cc2c(Nc3ccc(F)c(Cl)c3)ncnc2cc1O[C@H]1CCOC1 [Afatinib]: the results for the “cell viability of combination” value in the assay with HCI01 and with WHIM2 were 52.9 and 42.9, respectively.

In the case of `CN1CCCC1CCOC(C)(c1ccccc1)c1ccc(Cl)cc1.O=C(O)C=CC(=O)O` (stereo not drawn) [Clemastine Fumarate] + CN(C)C/C=C/C(=O)Nc1cc2c(Nc3ccc(F)c(Cl)c3)ncnc2cc1O[C@H]1CCOC1 [Afatinib], the entries for the “cell viability of combination” value in the assay on HCI01 and with WHIM2 were 54.6 and 54, respectively.

Take `CC(=O)C1(O)Cc2c(O)c3c(c(O)c2C(OC2CC(N)C(O)C(C)O2)C1)C(=O)c1ccccc1C3=O.Cl` (stereo not drawn) [Idarubicin HCl] + CN(C)C/C=C/C(=O)Nc1cc2c(Nc3ccc(F)c(Cl)c3)ncnc2cc1O[C@H]1CCOC1 [Afatinib]: the results for the “cell viability of combination” value in the assay with HCI01 and with WHIM2 were 131 and 11.7, respectively.

In the case of `COc1ncc(-c2ccc3nccc(-c4ccnnc4)c3c2)cc1NS(=O)(=O)c1ccc(F)cc1F` + CN(C)C/C=C/C(=O)Nc1cc2c(Nc3ccc(F)c(Cl)c3)ncnc2cc1O[C@H]1CCOC1 [Afatinib], the results for the “cell viability of combination” value in the assay with HCI01 and with WHIM2 were 28.7 and 15.7, respectively.

`CCCSc1nc(NC2CC2c2ccc(F)c(F)c2)c2nnn(C3CC(OCCO)C(O)C3O)c2n1` (stereo not drawn) [Ticagrelor] + CN(C)C/C=C/C(=O)Nc1cc2c(Nc3ccc(F)c(Cl)c3)ncnc2cc1O[C@H]1CCOC1 [Afatinib]: the “cell viability of combination” value with HCI01 came out at 57.8; in the assay on WHIM2 it was 43.

For `COc1cc2c(Oc3ccc(NC(=O)C4(C(=O)Nc5ccc(F)cc5)CC4)cc3F)ccnc2cc1OCCCN1CCOCC1` + CN(C)C/C=C/C(=O)Nc1cc2c(Nc3ccc(F)c(Cl)c3)ncnc2cc1O[C@H]1CCOC1 [Afatinib], the “cell viability of combination” value came to 33.9 in the assay with HCI01 and 37.7 in the assay on WHIM2.
